In PubChem BioAssay AID1851 (National Center for Advancing Translational Sciences (NCATS), 2009):
Values joined by “and” are separate entries in the source; they are usually repeats but may differ in a detail not shown here. Equal entries are not always repeated. Screen size: about 16,000 compounds; about 4,000 (25%) were called active. Not shown: some 26% with an inconclusive outcome. Only a sample is shown. Values without a mark were called inactive. Calls follow the shape of the dose curve; as a rule, active = well fitted curve in the direction sought with a large enough effect; inconclusive = small, poorly fitted or top-dose-only effect, or effect the other way; inactive = no such curve, though single readings can be large or run the other way.
% is scaled to controls: 0 for no effect and ±100 for the full control effect.

What follows are molecules tested against Cytochrome P450 2C9 (Homo sapiens) (UniProt P11712) (assay: Cytochrome panel assay with activity outcomes). Details: recombinant CYP, pro-luciferin dealkylation, luminescence, p450-cyp2c9; series mostly up to 57.1 µM; activity, negative = inhibition: at the top concentration.
Sequence of Cytochrome P450 2C9 (Homo sapiens) (P11712 whole entry, looked up): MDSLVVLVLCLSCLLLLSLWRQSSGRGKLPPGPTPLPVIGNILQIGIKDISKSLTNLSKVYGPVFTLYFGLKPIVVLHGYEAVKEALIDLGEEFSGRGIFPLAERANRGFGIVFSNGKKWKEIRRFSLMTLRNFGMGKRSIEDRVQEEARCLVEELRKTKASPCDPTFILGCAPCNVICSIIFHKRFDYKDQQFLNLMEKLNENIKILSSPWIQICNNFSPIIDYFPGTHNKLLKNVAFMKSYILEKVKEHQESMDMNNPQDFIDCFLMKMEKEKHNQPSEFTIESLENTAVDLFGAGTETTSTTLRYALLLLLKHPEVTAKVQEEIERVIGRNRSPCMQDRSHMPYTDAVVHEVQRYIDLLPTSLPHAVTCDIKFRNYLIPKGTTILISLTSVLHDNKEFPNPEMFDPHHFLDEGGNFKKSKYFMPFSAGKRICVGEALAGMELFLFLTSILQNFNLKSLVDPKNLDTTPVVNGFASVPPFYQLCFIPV
Work on `S=C(S)NCCN1CCNCC1` yielded an activity, negative = inhibition of -16.5% [at 11.4 µM]. For `COc1ccc2c(c1)C(=NN)c1cc(OC)ccc1-2`, the AC50 was 3.55 µM (active). In the case of `c1ccc(-c2cccc(N3CCC4(CCNCC4)CC3)c2)cc1`, the “activity, negative = inhibition” value is reported as -3.68%. Molecule `COc1cccc(-c2nc(NC3CCNCC3)c3ccccc3n2)c1` has an activity, negative = inhibition of 11.6% [at 2.29 µM]. In the case of `COc1ccc(C(=O)N2CCC3(CCN(C)CC3)CC2)cc1`, the “activity, negative = inhibition” value is reported as -6.61%. With `CCn1cc(C(=O)NCC(=O)OC)c2cc(OC)c(OC)cc2c1=O` the “activity, negative = inhibition” value was -29.2%. `CN(CC(=O)N1CCN(c2ccccc2)CC1)S(=O)(=O)c1cnc[nH]1` was tested, and the AC50 was 0.0708 µM (active). In the case of `COc1ccc(-c2nc(C#N)c(N3CCC(C(N)=O)CC3)o2)cc1OC`, the “activity, negative = inhibition” value is reported as -30.1%. In the case of `CCCCOc1ccc(C(=O)NCc2ccco2)cc1`, the AC50 is reported as 10 µM (active). In the case of `CN(C)c1ncc2nc(CCc3ccccc3)c(=O)n(C3CC3)c2n1`, the AC50 is reported as 12.6 µM (active). With `CC(=O)OC[C@H]1O[C@@H](O/N=C(\C)CCC(=O)OC[C@@H]2O[C@H](C#Cc3ccccc3)C=C[C@@H]2Oc2ccc(C)cc2)[C@H](OC(C)=O)[C@@H](OC(C)=O)[C@H]1OC(C)=O` the activity, negative = inhibition was -6.45% [at 11.4 µM]. With `C[C@H](CN(C)C)C(=O)c1ccccc1C(=O)O` the “activity, negative = inhibition” value was 4.19% [at 11.4 µM]. For `CCC(=O)N1CCN(C(=O)c2ccccc2)CC1`, the “activity, negative = inhibition” value was 7.52%. `O=S(=O)(c1cccc(-c2nnc(-c3ccc(Br)cc3)o2)c1)N1CCCCCC1` was tested, and the AC50 was 5.01 µM (active). For `Cc1ccc(C(=O)Nc2ccc(Cc3ccncc3)cc2)cc1[N+](=O)[O-]`, the AC50 was 0.631 µM (active). `O=c1[nH]c(SCc2c(Cl)c(Cl)c(Cl)c(Cl)c2Cl)nc(=S)[nH]1` was tested, and the AC50 was 1.26 µM (active). In the case of `Cc1ccc(NC(=O)/C(=C\c2ccc3c(c2)OCO3)NC(=O)c2ccco2)cc1`, the AC50 is reported as 3.55 µM (active). In the case of `Cc1cc2ccccc2c[n+]1CC(O)C[n+]1cc2ccccc2cc1C`, the “activity, negative = inhibition” value is reported as 8.36% [at 11.4 µM]. For `CCN(C(=O)c1cnc(N2CCN(c3ncccn3)CC2)c2ccccc12)c1cccc(Cl)c1`, the AC50 was 3.16 µM (active). `CN(C)c1ccc(-c2ccc3ncnc(NCc4ccccc4)c3c2)cc1` showed an activity, negative = inhibition of -24.6% [at 2.29 µM]. In the case of `COC(=O)c1ccc(C(=O)OC)c(NC(=S)N2CCN(c3ccccc3)CC2)c1`, the AC50 is reported as 6.31 µM (active). `CC1=CC(=O)CC(C)(C)[C@]1(O)/C=C\C(C)=C\C(=O)O` was tested, and the activity, negative = inhibition was 9.93% [at 11.4 µM]. For `CC(=O)Nc1c(C(=O)N2CCOCC2)cnn1-c1ccc(C)c(C)c1`, the “activity, negative = inhibition” value was 17.7%. With `CCOC(=O)c1cccc(C(=O)OCC)n1` the “activity, negative = inhibition” value was -2.66%. `COc1ccc(/C=N/NC(=O)CCCOc2ccc(Cl)cc2Cl)cc1[N+](=O)[O-]` was tested, and the AC50 was 2.24 µM (active). `O=C(Nc1cccc(F)c1)N1CC[C@@]2(CCCN(C(=O)c3cc(C(F)(F)F)cc(C(F)(F)F)c3)C2)C1` was tested, and the “activity, negative = inhibition” value was 6.64%. For `CCNc1ncc2nc(-c3ccc(OC)cc3)c(=O)n(Cc3cccs3)c2n1`, the “activity, negative = inhibition” value was -26.2%. With `COc1ccccc1CNc1ncnc2ccc(-c3ccc(C(=O)N(C)C)cc3)cc12` the activity, negative = inhibition was 0.573% [at 2.29 µM]. Work on `CC(C)(C)N1C(=O)[C@H]2[C@H]3[C@H](O)[C@H](O)C/C(=N/NC(=O)OCc4ccccc4)[C@@H]3CC[C@@H]2C1=O` yielded an activity, negative = inhibition of 29.2% [at 11.4 µM]. For `Cc1ccc(Oc2nc(-c3ccccc3)ncc2S(C)(=O)=O)cc1`, the AC50 was 2.51 µM (active). In the case of `Cc1o[nH]c(=O)c1CC[C@H](N)C(=O)O`, the AC50 is reported as 10 µM (active). In the case of `Cn1c(=O)c2[nH]c(CCC(=O)O)nc2n(C)c1=O`, the “activity, negative = inhibition” value is reported as 24.4% [at 11.4 µM]. With `CCCC(=O)Nc1c2c(nn1-c1ccc(C)cc1C)CSC2` the AC50 was 14.1 µM (active). `O=C(Nc1ccc2nc(SCc3ccc(Cl)cc3)sc2c1)c1ccccc1C(=O)N1CCOCC1` was tested, and the “activity, negative = inhibition” value was -9.43%. For `COc1ccc2[nH]cc(CCNc3ncncc3-c3ccccc3OC)c2c1`, the AC50 was 0.251 µM (active). `Cc1noc(C)c1-c1nc(Nc2ccccc2)c2ccccc2n1` was tested, and the activity, negative = inhibition was 2.16% [at 2.29 µM]. For `O=C(O)c1ccc(C(=O)c2ccccc2)c(C(=O)O)c1`, the activity, negative = inhibition was 21.8% [at 11.4 µM]. In the case of `N[C@@H](Cc1c[nH]c2ccc([N+](=O)[O-])cc12)C(=O)O`, the activity, negative = inhibition is reported as 9.84% [at 11.4 µM]. In the case of `Cc1ccc(S(=O)(=O)N[C@H](C(=O)Oc2ccc3c(C(F)(F)F)cc(=O)oc3c2)c2ccccc2)cc1`, the AC50 is reported as 10 µM (active). In the case of `COc1ccc(-c2nc3cnc(Nc4cccc(OC)c4)nc3n(Cc3cccs3)c2=O)cc1`, the “activity, negative = inhibition” value is reported as -0.306%. Molecule `C[C@]1(O)CC[C@H]2[C@H]3CC=C4N5CCN=C5CC[C@@]4(C)[C@H]3CC[C@@]21C` has an activity, negative = inhibition of -4.16% [at 11.4 µM]. `FC(F)(F)c1ccccc1-n1ccnc1` was tested, and the “activity, negative = inhibition” value was -3.84%. `NCCNCC1CCNCC1` gave an activity, negative = inhibition of 9.94% [at 11.4 µM]. In the case of `C[C@]1(c2ccccc2)OC(C(=O)O)=CC1=O`, the “activity, negative = inhibition” value is reported as 8.89%. With `COC(=O)[C@@]1(Cc2ccc(F)cc2)[C@@H]2C(=CC(=O)[C@H]2CC(=O)C(=O)N2CCCC2)CN1C(=O)c1ccccc1` the AC50 was 10 µM (active). For `COc1ccc(CNc2ncnc3ccc(-c4cccc(NS(C)(=O)=O)c4)cc23)c(OC)c1`, the AC50 was 0.501 µM (active). `N#Cc1ccc(CN2CCC3(CC2)CCN(S(=O)(=O)c2ccccc2)CC3)cc1` was tested, and the “activity, negative = inhibition” value was -8.31%. In the case of `COc1cccc(C(c2c(C)[nH]n(-c3ccccc3)c2=O)c2c(C)[nH]n(-c3ccccc3)c2=O)c1O`, the “activity, negative = inhibition” value is reported as -12.3%. `O=C(CSc1n[nH]c(-c2ccccc2O)n1)N1CCCc2ccccc21` was tested, and the AC50 was 1.12 µM (active). `N[C@H](CCC(=O)NCS(=O)(=O)O)C(=O)O` was tested, and the AC50 was “inactive”. `Cc1ccc(OCC(=O)Nc2ccc(S(=O)(=O)Nc3onc(C)c3C)cc2)cc1` was tested, and the AC50 was 17.8 µM (active). With `O=c1c2ccccc2nc2n1C(CSCc1cccc(C(F)(F)F)c1)CS2` (stereo unspecified) the AC50 was 2 µM (active). Molecule `c1ccc2c(c1)CCCc1cc(NCCN3CCOCC3)nnc1-2` has an activity, negative = inhibition of 8.78% [at 25.6 µM]. With `Cc1ccc(CCN2CC(C(=O)NCCCN(C)Cc3ccccc3)CC2=O)cc1` (stereo unspecified) the “activity, negative = inhibition” value was -27.8%. `CC#C[C@@]1(O)CC[C@H]2[C@@H]3CCC4=CC(=O)CCC4=C3[C@H](c3ccc(N(C)C)cc3)C[C@]21C` was tested, and the AC50 was 3.98 µM (active). For `NCCCNCCCCNCCCN`, the AC50 was “inactive”. With `CCOc1cc2[nH]c(=O)n(CCCC(=O)NCc3ccc(OC)cc3)c(=O)c2cc1OCC` the AC50 was 4.47 µM (active). For `C/C(CCN1CCCCc2nc(C)c(C)cc21)=N\OC[C@@H](O)COCc1ccco1`, the activity, negative = inhibition was -10.7% [at 11.4 µM]. With `O=C(c1cccc(F)c1)N1CCC2(CCCN(Cc3cc(C(F)(F)F)cc(C(F)(F)F)c3)C2)CC1` the “activity, negative = inhibition” value was -18.9%. Molecule `CN(C)Cc1ccccc1-c1cncnc1NC1CC1` has an activity, negative = inhibition of 8.78% [at 2.29 µM]. `Cc1noc(C)c1-c1nccc(N2CCN(C)CC2)n1` was tested, and the activity, negative = inhibition was 14.4% [at 2.29 µM]. Work on `CN(Cc1ccco1)c1ncncc1-c1ccccc1C(F)(F)F` yielded an activity, negative = inhibition of -7.74% [at 2.29 µM]. With `O=C(O)c1cccc2cccc(-c3cccc4cccc(C(=O)O)c34)c12` the activity, negative = inhibition was -4.84% [at 11.4 µM]. `Cc1cnc(CNc2nc(-c3ccoc3)nc3ccccc23)cn1` was tested, and the “activity, negative = inhibition” value was -6.46% [at 2.29 µM]. `CCOc1ccc(CC(=O)Nc2sc(Cc3ccccc3)c(C)c2C(N)=O)cc1OCC` was tested, and the “activity, negative = inhibition” value was -18.4%. `CCn1c(CCCc2nc3c([nH]2)c(=O)n(C)c(=O)n3C)nc2c1c(=O)n(C)c(=O)n2C` was tested, and the activity, negative = inhibition was 6.37% [at 11.4 µM]. Work on `CC(C)(C)c1c2c(c(C(C)(C)C)c3c1OCN(Cc1ccccc1)C3)OCN(Cc1ccccc1)C2` yielded an activity, negative = inhibition of -7.82% [at 11.4 µM]. With `Cc1noc(C)c1-c1nccc(N(C)Cc2ccco2)n1` the “activity, negative = inhibition” value was 10.6% [at 2.29 µM]. For `CC(C)CN1CC[C@@]2(CCCN(S(=O)(=O)c3ccccc3)C2)C1`, the “activity, negative = inhibition” value was -10%. `CN(Cc1ccco1)c1cc(-c2ccoc2)ncn1` showed an activity, negative = inhibition of -1.76% [at 2.29 µM]. `C/C(=N\NC(=O)Cc1ccc(Cl)cc1)c1ccccn1` was tested, and the AC50 was 14.1 µM (active). For `O=c1cnc2cnc(Oc3cccc(Cl)c3)nc2n1Cc1ccc(F)cc1`, the AC50 was 7.94 µM (active). Work on `COc1ccc(O[C@H]2C=C[C@@H](c3ccccc3)O[C@H]2CO/N=C(/C)CCC(=O)OC[C@@H]2O[C@H](C#Cc3ccccc3)C=C[C@@H]2Oc2ccc(C)cc2)cc1` yielded an activity, negative = inhibition of -16.6% [at 11.4 µM]. With `O=C1c2ccccc2C(=O)N1CCSC(=S)N1CCOCC1` the “activity, negative = inhibition” value was -12.5%. For `CCOC(=O)c1ccc(N/C=C/C(=O)c2ccc(OC)cc2)cc1`, the “activity, negative = inhibition” value was 13.1%. Work on `CN(C)c1ccc(O)c2c1C[C@H]1C[C@H]3[C@@H](N(C)C)C(=O)C(C(N)=O)=C(O)[C@]3(O)C(=O)C1=C2O` yielded an activity, negative = inhibition of -3.59% [at 25.6 µM]. In the case of `COc1cccc2c1[C@@H]1CN(CCCCn3c(=O)[nH]c4c(sc5ncc(-c6ccccc6)nc54)c3=O)C[C@H]1CO2`, the “activity, negative = inhibition” value is reported as -12%. With `O=C(/C=C/Nc1ccccc1)c1ccc(Oc2ncccn2)cc1` the “activity, negative = inhibition” value was 19%. In the case of `Cc1ccc(-c2cnc(NC(=O)CCC(=O)N3CCCCC3)n2C)cc1`, the “activity, negative = inhibition” value is reported as 3.26%. For `C=CCN=C1CC(C)(C)CC(=O)/C1=C(/O)CCC(=O)OC`, the “activity, negative = inhibition” value was -6.6%. With `C=C1C(=O)C=C2CN(C(=O)c3ccccc3)[C@@](Cc3ccc(F)cc3)(C(=O)OC)[C@@H]12` the AC50 was 3.98 µM (active). In the case of `CC(C)=NO[C@@H](C)c1cn([C@H](CO)Cc2ccccc2)nn1`, the activity, negative = inhibition is reported as 16.5% [at 11.4 µM] and 5.66% [at 11.4 µM]. In the case of `O=C(c1ccncc1)N1CCC2(CCCN(C(c3ccccc3)c3ccccc3)C2)CC1`, the AC50 is reported as 5.01 µM (active). With `CC(=O)Nc1sc2c(c1CN1CCN(C)CC1)CCCC2` the “activity, negative = inhibition” value was -27.7%. With `CC(=O)Nc1ccc(-c2nnc(SCC(=O)c3ccc4c(c3)Cc3ccccc3-4)n2C)cc1` the AC50 was 12.6 µM (active). `Cc1ccc(NC(=O)/C(=C/c2cccc([N+](=O)[O-])c2)NC(=O)C2CCCCC2)c(C)c1` was tested, and the “activity, negative = inhibition” value was -13.7%. With `O=C(Nc1cccc(Cl)c1)N1CCN2C(=O)c3ccccc3C12c1ccccc1` (stereo unspecified) the AC50 was 2.51 µM (active). Work on `CC(C)CO/N=C1/C[C@@H](O)[C@@H](O)[C@@H]2[C@@H]3C(=O)N(C[C@@H]4CCCO4)C(=O)[C@H]3CC[C@@H]12` yielded an activity, negative = inhibition of 18.7% [at 11.4 µM]. `COc1ccc(-n2c(=O)c(C)nc3cnc(OC)nc32)cc1` was tested, and the “activity, negative = inhibition” value was -17.6%. In the case of `Cc1cccc(NC(=O)CCS(=O)(=O)c2cccc3nsnc23)c1C`, the AC50 is reported as 15.8 µM (active). `OC[C@@H]1O[C@@H](n2cnc3c(NC4CCCC4)ncnc32)[C@@H](O)[C@H]1O` was tested, and the “activity, negative = inhibition” value was 12.1%.
